A short description of experiment [1]: Quantitative High-Throughput drug screen in 47 multiple myeloma cell lines against the NCATS MIPE library collection: AMO1_DSMZ cell viability assay (AID 1918927; further: nearly all actives have a fitted effect of over 30% in size; further: potency means the concentration at half of the fitted maximal effect). A digest of the protocol:
(§1)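 qHTS of the MIPE 4.0 collection: 500 myeloma cells/well, 48 h drug exposure at 37C in 5% CO2, then CellTiter-Glo for 5 min at room temperature before luminescence reading.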

Experiment [2] is described as follows: Quantitative High-Throughput drug screen in 47 multiple myeloma cell lines against the NCATS MIPE library collection: ARD_JJKsccE7 cell viability assay (AID 1918929; further: potency means the concentration at half of the fitted maximal effect). A digest of the protocol:
as §1

Experiment [3] can be described thus: Quantitative High-Throughput drug screen in 47 multiple myeloma cell lines against the NCATS MIPE library collection: Karpas620_DSMZ cell viability assay (AID 1918959). Further: nearly all actives have a fitted effect of over 30% in size. Further: potency means the concentration at half of the fitted maximal effect. The procedure, abridged:
as §1

Experiment [4] can be described thus: Quantitative High-Throughput drug screen in 47 multiple myeloma cell lines against the NCATS MIPE library collection: KMM1_JCRB cell viability assay (AID 1918960). Further: nearly all actives have a fitted effect of over 30% in size. Further: potency means the concentration at half of the fitted maximal effect. The procedure, abridged:
(§2)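 CellTiter-Glo luminescence after 48 h exposure gives viability, scaled between DMSO-only (100%) and media-only (0%) controls. Library compounds are pinned onto 500 myeloma cells per well, incubated at 37C with 5% CO2.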

The nature of experiment [5]: Quantitative High-Throughput drug screen in 47 multiple myeloma cell lines against the NCATS MIPE library collection: Karpas417_ECACC cell viability assay (AID 1918961). Further: potency means the concentration at half of the fitted maximal effect. The conditions noted are these: Karpas417 myeloma viability, CellTiter-Glo ATP luminescence, 48 h; viability (% of DMSO): at 45.8 µM (top of the series). The procedure, abridged: (§3)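 Luminescent ATP measurement with CellTiter-Glo gives viability, scaled between DMSO-only wells (100%) and media-only wells (0%). Cells, 500 per well, faced library compounds for 48 hours at 37C.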

Experiment [6] is described as follows: Quantitative High-Throughput drug screen in 47 multiple myeloma cell lines against the NCATS MIPE library collection: JIM3_ECACC cell viability assay (AID 1918963; further: nearly all actives have a fitted effect of over 35% in size; further: potency means the concentration at half of the fitted maximal effect). A digest of the protocol: as §1
The nature of experiment [7]: Quantitative High-Throughput drug screen in 47 multiple myeloma cell lines against the NCATS MIPE library collection: INA6_PLB cell viability assay (AID 1918965; further: nearly all actives have a fitted effect of over 55% in size; further: potency means the concentration at half of the fitted maximal effect). A digest of the protocol: as §3
A short description of experiment [8]: Quantitative High-Throughput drug screen in 47 multiple myeloma cell lines against the NCATS MIPE library collection: KMS27_JCRB cell viability assay (AID 1918970). Further: nearly all actives have a fitted effect of over 30% in size. Further: potency means the concentration at half of the fitted maximal effect. A digest of the protocol:
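CellTiter-Glo luminescence after 48 h drug exposure at 37 °C; 500 cells/well, 1536-well format, pin-tool compound addition; DMSO = 100%, media-only = 0% viability.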

Experiment [9] can be described thus: Quantitative High-Throughput drug screen in 47 multiple myeloma cell lines against the NCATS MIPE library collection: KMS12BM_JCRB cell viability assay (AID 1918971). Further: nearly all actives have a fitted effect of over 35% in size. Further: potency means the concentration at half of the fitted maximal effect. A digest of the protocol:
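Relative luminescence from CellTiter-Glo served as the viability signal, referenced to DMSO-treated (100%) and cell-free medium (0%) controls. Treatment lasted 48 hours at 37C with 500 cells per well.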

Experiment [10] in a line: Quantitative High-Throughput drug screen in 47 multiple myeloma cell lines against the NCATS MIPE library collection: KMS12PE_JCRB cell viability assay (AID 1918972). Further: nearly all actives have a fitted effect of over 30% in size. Further: potency means the concentration at half of the fitted maximal effect. The procedure, abridged: as §3
Experiment [11] in a line: Quantitative High-Throughput drug screen in 47 multiple myeloma cell lines against the NCATS MIPE library collection: KMS21BM_JCRB cell viability assay (AID 1918974). Further: potency means the concentration at half of the fitted maximal effect. As to conditions: ATP luminescence, 48 h; viability: at 45.8 µM (top of the series) unless noted. A digest of the protocol: as §1
Experiment [12] can be described thus: Quantitative High-Throughput drug screen in 47 multiple myeloma cell lines against the NCATS MIPE library collection: ARP1_JJKsccF8 cell viability assay (AID 1918928; further: nearly all actives have a fitted effect of over 40% in size; further: potency means the concentration at half of the fitted maximal effect). The procedure, abridged:
as §2

A short description of experiment [13]: Quantitative High-Throughput drug screen in 47 multiple myeloma cell lines against the NCATS MIPE library collection: KHM11_PLB cell viability assay (AID 1918962). Further: nearly all actives have a fitted effect of over 35% in size. Further: potency means the concentration at half of the fitted maximal effect. The procedure, abridged:
as §1

Experiment [14] in a line: Quantitative High-Throughput drug screen in 47 multiple myeloma cell lines against the NCATS MIPE library collection: JJN3_DSMZ cell viability assay (AID 1918966; further: potency means the concentration at half of the fitted maximal effect; nearly all actives have a fitted effect of over 50% in size). A digest of the protocol: as §1
Experiment [15] can be described thus: Quantitative High-Throughput drug screen in 47 multiple myeloma cell lines against the NCATS MIPE library collection: H1112_PLB cell viability assay (AID 1918967; further: nearly all actives have a fitted effect of over 30% in size; further: potency means the concentration at half of the fitted maximal effect). A digest of the protocol:
as §1

A short description of experiment [16]: Quantitative High-Throughput drug screen in 47 multiple myeloma cell lines against the NCATS MIPE library collection: Karpas25_ECACC cell viability assay (AID 1918968; further: nearly all actives have a fitted effect of over 35% in size; further: potency means the concentration at half of the fitted maximal effect). A digest of the protocol:
as §1

Experiment [17] is described as follows: Quantitative High-Throughput drug screen in 47 multiple myeloma cell lines against the NCATS MIPE library collection: KMS20_JCRB cell viability assay (AID 1918973). Further: nearly all actives have a fitted effect of over 45% in size. Further: potency means the concentration at half of the fitted maximal effect. A digest of the protocol: as §1
Experiment [18] is described as follows: Quantitative High-Throughput drug screen in 47 multiple myeloma cell lines against the NCATS MIPE library collection: JIM1_ECACC cell viability assay (AID 1918964; further: potency means the concentration at half of the fitted maximal effect). A digest of the protocol:
as §1

A short description of experiment [19]: Quantitative High-Throughput drug screen in 47 multiple myeloma cell lines against the NCATS MIPE library collection: EJM_DSMZ cell viability assay (AID 1918926; further: nearly all actives have a fitted effect of over 30% in size). A digest of the protocol:
as §1

Inconclusive results are not listed. Activity calls are given as the source filed them. The call rests on the fitted dose curve; in most records, active means well fitted curve in the direction sought with a large enough effect; inconclusive means small, poorly fitted or top-dose-only effect, or another doubt; inactive means no such curve, though single readings can be large; an effect the other way counts as inactive or inconclusive.

Take `CCC(=C(c1ccccc1)c1ccc(OCCN(C)C)cc1)c1ccccc1`: the Potency in experiment [1] is 18.7 µM (active); in [2] it was 20.9 µM (active); in [3] it was 23.5 µM (active); in [4], 18.7 µM (active); in [5], 14.8 µM (active); in [6], 23.5 µM (active). In addition, the Potency in experiment [7] was 16.6 µM (active); in [8], 20.9 µM (active); in [9], 26.4 µM (active); in [10], 13.2 µM (active); in experiment [11], 18.7 µM (active).
Consider `CC[C@H]1CN2CCc3cc(OC)c(OC)cc3[C@H]2C[C@@H]1C[C@@H]1NCCc2cc(OC)c(OC)cc21`, for which the Potency is 0.235 µM (active) in experiment [1]; 0.187 µM (active) in experiment [12]; 0.296 µM (active) in [2]; 0.235 µM (active) in experiment [3]; 0.187 µM (active) in experiment [4]; 0.166 µM (active) in experiment [13]. The Potency was 0.264 µM (active) in experiment [6]; 0.0526 µM (active) in [7]; 0.209 µM (active) in experiment [14]; 0.264 µM (active) in [15]; 0.118 µM (active) in experiment [16]; 0.148 µM (active) in experiment [8]. The Potency in [9] was 0.209 µM (active); in experiment [10], 0.132 µM (active); in experiment [17], 0.59 µM (active); in experiment [11], 0.264 µM (active).
In the case of `Clc1cccc(-c2nnnn2Cc2cccnc2)c1Cl`, the Potency entry in [1], in experiment [12], in [2], in [3], in experiment [4] and in experiment [13] was “inactive” throughout. The Potency entry in experiment [6], in [7], in [10] and in experiment [17] was “inactive” throughout. Further, in experiment [16], the Potency is 16.6 µM (active).
For the molecule `Cn1c(CNc2ccc(C(=N)N)cc2)nc2cc(C(=O)N(CCC(=O)O)c3ccccn3)ccc21`, the Potency result in experiment [12], in [2], in [3], in experiment [4], in experiment [13] and in [6] was “inactive” each time. Besides, the Potency entry in experiment [18], in experiment [15], in experiment [8], in experiment [9] and in [10] was “inactive” in each case.
For the molecule `CNC(=O)c1ccc(-c2cnc3ncc(Cc4ccc5ncccc5c4)n3n2)cc1F`, the Potency entry in experiment [1], in experiment [3], in experiment [4], in experiment [13] and in experiment [6] was “inactive” in each case. Besides, in experiment [14], the Potency is 5.9 µM (active).
For the molecule `CNC(=O)CN1CCC(Oc2cc3c(Nc4cccc(Cl)c4F)ncnc3cc2OC)CC1`, the Potency in [12] was 0.0372 µM (active); in experiment [2], 0.001 µM (active); in [3], 0.001 µM (active); in [4], 0.0148 µM (active); in experiment [13] it was 0.0372 µM (active); in experiment [6], 0.0332 µM (active). The Potency in [7] was 0.0235 µM (active); in experiment [9] it was 0.0187 µM (active); in [10], 0.0105 µM (active).
On to `COc1cc2ncnc(Nc3ccc(F)c(Cl)c3)c2cc1NC(=O)C=CCN1CCCCC1`, for which the Potency in [1] is 2.96 µM (active); in experiment [12] it was 23.5 µM (active); in experiment [2] it was 9.35 µM (active); in experiment [3] it was 2.96 µM (active); in [4] it was 8.33 µM (active); in experiment [13], 3.32 µM (active). The Potency in experiment [6] was 6.62 µM (active); in experiment [7] it was 3.72 µM (active); in [15], 8.33 µM (active); in [16] it was 2.96 µM (active); in [8] it was 4.18 µM (active); in [9], 18.7 µM (active). For the same molecule, the Potency in [10] is 1.87 µM (active).
`C[C@]12CC[C@H](O)CC1=CCC1C2CC[C@]2(C)C(n3cnc4ccccc43)=CCC12` (stereo partly drawn): the Potency entry in experiment [1], in experiment [2], in experiment [3], in experiment [4], in experiment [15] and in [16] was “inactive” in each case. The Potency result in experiment [8], in [10] and in [17] was “inactive” throughout. Further, the viability (% of DMSO) in experiment [5] was 109% (active). Also, the Potency in experiment [9] was 18.7 µM (active).
In the case of `Nc1ccc(S(=O)(=O)Nc2ncccn2)cc1`, the Potency result in experiment [1], in [2], in [3], in experiment [6], in experiment [7] and in experiment [16] was “inactive” each time. Besides, the Potency result in [8], in [9] and in experiment [10] was “inactive” each time.
Consider `Cn1c(=O)n(-c2ccc(C(C)(C)C#N)cc2)c2c3cc(-c4cnc5ccccc5c4)ccc3ncc21`, for which the Potency was 0.0187 µM (active) in experiment [12]; 0.0209 µM (active) in [18]; 0.0166 µM (active) in experiment [7]; 0.148 µM (active) in experiment [14]; 0.0105 µM (active) in [16]; 0.0132 µM (active) in experiment [9]. For the same molecule, the Potency in [10] was 0.0526 µM (active); in [17], 0.372 µM (active).
Take `Cc1cnc(-c2cnc(NCCNc3ccc(C#N)cn3)nc2-c2ccc(Cl)cc2Cl)[nH]1`: the Potency entry in [2], in [3], in [4], in [18] and in experiment [8] was “inactive” in each case. In addition, the Potency in experiment [13] is 16.6 µM (active); in experiment [7], 2.35 µM (active); in [16], 5.9 µM (active).
Regarding `O=C(C=Cc1cccnc1)NCCCCC1CCN(C(=O)c2ccccc2)CC1`, the Potency in experiment [4] is 0.0148 µM (active); in experiment [5] it was 13.2 µM (active); in experiment [13], 0.0235 µM (active); in [6], 0.001 µM (active); in experiment [7], 0.001 µM (active); in experiment [14] it was 0.0209 µM (active). Also, the Potency is 0.0132 µM (active) in [15]; 0.0132 µM (active) in experiment [8]; 0.0209 µM (active) in [9]; 0.0148 µM (active) in experiment [10]; 0.0166 µM (active) in experiment [11].
As to `CC(O)C1C(=O)N2C(C(=O)O)=C(SC3CNC(C(=O)N(C)C)C3)C(C)C12` (stereo not drawn), the Potency entry in [19], in experiment [3], in experiment [4], in experiment [13], in experiment [6] and in [7] was “inactive” throughout. In addition, the Potency result in [8] and in experiment [9] was “inactive” throughout.
Turning to `CN(C)CCCN=c1c2ccccc2n(C)c2[nH]c(=O)n(C)c(=O)c12`, the Potency was 2.96 µM (active) in [1]; 18.7 µM (active) in [12]; 5.26 µM (active) in [2]; 4.69 µM (active) in experiment [4]; 5.26 µM (active) in experiment [13]; 3.72 µM (active) in experiment [7]. The Potency in experiment [14] was 16.6 µM (active); in experiment [15], 16.6 µM (active); in experiment [9] it was 4.18 µM (active); in [10], 5.9 µM (active).
As for `Clc1cccc(-n2nnnc2NCc2ccccc2Oc2ccccn2)c1Cl`, the Potency entry in experiment [19], in experiment [13], in experiment [7] and in [15] was “inactive” in each case.
As for `NC(=O)c1cccc2cn(-c3ccc([C@@H]4CCCNC4)cc3)nc12`, the Potency entry in [19], in experiment [6], in experiment [16] and in [8] was “inactive” each time. Moreover, the viability (% of DMSO) in [5] was 72.2% (active). Besides, the Potency in [7] is 14.8 µM (active); in experiment [15], 20.9 µM (active).

Source of the values: PubChem BioAssay (NCATS).
